Source: PubChem
Sampled rows, rich in hits. Any-hit rate of the full collection: about 21%.
VP16 counter: inhibits Gal4-VP16 luciferase reporter, ROR gamma counter-screen; Potency, µM (doses to about 53.6 µM), without a hit: top-dose activity, negative = inhibition, most hits filed as inhibitors; AID 2546; Drosophila S2 Gal4-VP16 UAS-luciferase, luminescence, 20 h; 3.5% of 310,000 active;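 also: Gal4-VP16 expression switched on by copper sulfate through the metallothionein promoter; potency is read from the fitted curve at half-maximal effect; nearly all actives have a fitted effect of over 50% in size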
RORgamma inh: inhibitors of mouse ROR gamma transcriptional activity | P51450 | Drosophila S2 Gal4-RORgamma UAS-luciferase reporter, 20 h | Potency, µM (doses to about 53.6 µM), inactives show at the highest dose activity change, negative = inhibition, hits mostly inhibitors | 5.4% of 310,000 active | AID 2551; also: potency is read from the fitted curve at half-maximal effect; nearly all actives have a fitted effect of over 60% in size
Target sequence (P51450 whole entry, looked up, the tested form may be a part): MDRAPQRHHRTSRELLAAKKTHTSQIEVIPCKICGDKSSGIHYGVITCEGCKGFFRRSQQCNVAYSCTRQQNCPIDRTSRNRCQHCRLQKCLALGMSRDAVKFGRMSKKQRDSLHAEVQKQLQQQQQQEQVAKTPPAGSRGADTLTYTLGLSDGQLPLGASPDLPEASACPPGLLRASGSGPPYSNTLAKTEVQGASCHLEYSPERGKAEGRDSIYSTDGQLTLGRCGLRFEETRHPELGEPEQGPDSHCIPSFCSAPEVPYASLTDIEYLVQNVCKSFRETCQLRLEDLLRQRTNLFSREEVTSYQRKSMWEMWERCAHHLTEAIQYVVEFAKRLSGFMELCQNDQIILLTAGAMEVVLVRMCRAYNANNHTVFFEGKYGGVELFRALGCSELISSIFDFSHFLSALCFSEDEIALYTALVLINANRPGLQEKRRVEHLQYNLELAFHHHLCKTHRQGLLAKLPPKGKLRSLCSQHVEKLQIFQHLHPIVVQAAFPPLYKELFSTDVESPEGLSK
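Stably transfected Drosophila Schneider cells are the test system, with ROR gamma fused to Gal4 and luciferase under UAS control; luminescence is read after 20 hr of 700 uM copper sulfate induction at ambient temperature.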
TDP1 cell noCPT: qHTS for Inhibitors of human tyrosyl-DNA phosphodiesterase 1 (TDP1): qHTS in cells in absence of CPT; DT40 Tdp1-/- hTDP1 cells, no CPT, ATP luminescence, 48 h; Potency, µM (titrated, usually from 46.2 µM), for inactives: at the top dose activity change, negative = growth inhibition, actives largely listed as inhibitors; AID 686978, 2013; 15% of 420,000 active; also: potency is read from the fitted curve at half-maximal effect; nearly all actives have a fitted effect of over 55% in size
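Stably hTDP1-transfected Tdp1-null chicken DT40 cells were treated with library compounds minus camptothecin and grown for at least 48 hr at 37 °C, after which cellular ATP was quantified by luminescence.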
IL-1B inflam inh: inflammasome signaling inhibition, IL-1 beta readout; activity change, % at 57.5 µM; 4.7% of 360,000 active; THP-1 LPS/ATP IL-1B secretion, AlphaLISA, 16 h; hits give low values; in the data active = activity change below about -50%; inconclusive = mostly about -30% to -49%
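THP-1 cells pretreated 1 hr with compounds (up to 57.5 uM final), then stimulated with LPS (250 ng/mL final) plus ATP (1.25 mM final); secreted IL-1B measured by AlphaLISA after 16 hr, decreased signal indicating inhibition.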
DT40 TDP1 CPT: DT40-hTDP1 cell growth loss with CPT. chicken DT40 Tdp1-/-;hTDP1 cells + 20 nM CPT, ATP luminescence, 48 h. Potency, µM (series often up to 46.2 µM), inactives show top-dose activity change, negative = growth inhibition, hits mostly inhibitors. 12% of 420,000 active. AID 686979; also: potency is read from the fitted curve at half-maximal effect; nearly all actives have a fitted effect of over 55% in size
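Cell growth measured by CellTiter-Glo luminescence after a minimum 48 h, 37 C compound exposure with 20 nM CPT in Tdp1-knockout DT40 cells stably expressing hTDP1, seeded 400/well; qHTS titration format.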
ELG1 repair inh: ELG1-dependent DNA repair inhibition. AID 504467. Potency, µM (highest dose often 46.1 µM), for inactives: top-dose activity change, negative = inhibition, most hits filed as inhibitors. 2.3% of 330,000 active. HEK293T ELG1-luciferase reporter, luminescence, 16 h; DNA damage induced by 5-fluorouridine; also: potency is read from the fitted curve at half-maximal effect; nearly all actives have a fitted effect of over 55% in size
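Reporter activity after DNA damage by 5-fluorouridine is monitored. Compound-treated cells incubate 16 hr at 37 °C, then ONE-Glo is added for 30 min before luminescence reading.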
Numbers without * were called inactive; ? = inconclusive; · = not tested or not shown; [ ] = another dose, or the depositor's remark. Unless noted, calls follow the shape of the dose curve; as a rule, active = well fitted curve in the direction sought with a large enough effect; inconclusive = small, poorly fitted or top-dose-only effect, or another doubt; inactive = no such curve, though single readings can be large; an effect the other way counts as inactive or inconclusive. % is scaled to controls: 0 for no effect and ±100 for the full control effect.

SMILES | VP16 counter | RORgamma inh | TDP1 cell noCPT | IL-1B inflam inh | DT40 TDP1 CPT | ELG1 repair inh
O=C(NCCc1ccc(F)cc1)c1ccc([N+](=O)[O-])cc1 | -11% | -2% | -10% | -8 | -16% | ?
CC1CCCN(C(=O)c2ccc3c(=O)n(C4CCCC4)c(=S)[nH]c3c2)C1 (stereo not drawn) | -14%[10 µM] | 10% | ? | -16 | 21µM* | ?
Cc1cc(C)c(NC(=O)c2nc3ccccc3nc2N2CCCCC2)c(C)c1 | · | · | 26µM* | · | ? | ·
CCOc1ccc(NC(=O)N2CCN(c3ccc(Cl)c(Cl)c3)CC2)cc1 | · | · | 1.3µM* | · | ? | ·
CCCCn1c(SCc2c(C)noc2C)nc2cc(S(N)(=O)=O)ccc21 | 4% | -44% | ? | ? | 13µM* | ?
Cc1cc(=O)oc2cc(OCC(=O)Nc3ccc4[nH]c(=O)[nH]c4c3)ccc12 | · | · | -7% | 3 | -27% | 14%
COCCCN1C(=O)C(CC(=O)NC(c2ccccc2)c2ccccc2)CC(C(=O)N2CCCCCC2)=C1C (stereo not drawn) | · | · | ? | -1 | ? | ·
COCCNC(=O)C1(C)CCN(C(=O)c2cc(C(C)(C)C)nn2C)C1 (stereo not drawn) | · | · | -4% | 4 | -25% | ·
O=C(CSc1nc(C2CC2)nc2ccccc12)Nc1ccccc1 | 14% | -7% | ? | -61* | -6% | ?
Cc1cc(C(=O)Cn2nc(C(=O)O)c3ccccc3c2=O)c(C)n1CCc1ccc(Cl)cc1 | -16% | -2% | ? | -26 | 21µM* | 8.2µM*
CCc1ccc(NC(=O)c2cnn(-c3ccccc3)c2C2CCNCC2)cc1 | -10% | 18% | 17% | 1 | -12% | 16%
Brc1cccc[n+]1Cc1ccccc1C[n+]1ccccc1Br | · | · | -25% | · | ? | ·
O=C1C=C(c2cccc(CO)c2)C[C@@H](c2ccc(F)cc2)C1 | · | · | -27% | -3 | -28% | 9%
CCOc1ccc2c(c1)/C(=N/N1C(=O)c3ccccc3C1=O)C(=O)N2 | 27% | -9% | -24% | 14 | 1% | 2%
NC(=O)COc1ccccc1/C=C1/SC(=O)N(CC(=O)N2CCc3ccccc3C2)C1=O | 14% | ? | 18µM* | -19 | 21µM* | ?
O=C(N/N=C/c1ccc([N+](=O)[O-])o1)c1ccncc1 | ? | ? | 9.2µM* | 7 | 9.2µM* | ?
O=C(CSc1nnc(COc2ccccc2)o1)NCCc1ccccc1 | 0% | -17% | 7.3µM* | 0 | 8.2µM* | 3%
COc1ccc(CC(=O)Nc2cc(S(=O)(=O)N3CCOCC3)ccc2N2CCCC2)cc1 | · | · | -13% | 13 | 1% | ·
OCCc1ccc(NCCc2cccs2)cc1 | · | · | -11% | 33 | -4% | ·
CCN(CC(=O)Nc1ccc2c(c1)OCO2)Cc1nc2ccccc2c(=O)[nH]1 | 7.1µM* | 2.5µM* | ? | -4 | ? | ?
COc1c(C(=O)Nc2ccc(Cc3ccncc3)cc2)ccc2ccccc12 | ? | ? | 23µM* | -14 | ? | ?
O=C(c1ccncc1)N1c2ccccc2Sc2ccccc21 | -4% | 20% | 9.2µM* | 2 | 21µM* | ?
COCCn1c(C)cc(O)c(C(c2ccc(Cl)cc2)N2CCCCC2)c1=O (stereo not drawn) | · | · | 0% | · | 4% | ·
c1cncc(OC2CCN(Cc3ccc4c(c3)CN(Cc3ccc5c(c3)CCO5)CCO4)CC2)c1 | · | · | 18µM* | · | -9%[9.04 µM] | ·
O=C(NCCCN1CCCC1)c1ccc2c(c1)N(Cc1ccccc1F)C(=O)c1ccccc1S2(=O)=O | -4% | 5% | 8% | ? | -16% | -2%
SMILES | VP16 counter | RORgamma inh | TDP1 cell noCPT | IL-1B inflam inh | DT40 TDP1 CPT | ELG1 repair inh
C/C(=N\NC(=S)NC(C)C)c1cccc([N+](=O)[O-])c1 | 4µM* | 1.3µM* | 0.92µM* | -7 | 0.92µM* | -10%
COC(=O)c1ccc(C(/C=C/[C@@H](C)C(=O)NCc2ccccc2)NC(=O)OCc2ccccc2)cc1 (stereo partly drawn) | 6% | 1% | · | · | · | ·
Clc1cccc[n+]1CCCCCC[n+]1ccccc1Cl | · | · | -98% | · | 35µM* | ·
Cc1ccc(C)c(CSc2nnc3[nH]c(=O)cc(C)n23)c1 | · | · | 4% | · | 10% | ·
CCCc1nc2ccc(C)cn2c1Cc1ccccc1OC | · | · | 21µM* | 0 | 21µM* | ·
Cc1nn2c(C)c(C(=O)NC(C)c3ccccc3)cnc2c1-c1ccc(F)cc1 (stereo not drawn) | · | · | ? | · | -6% | ·
CCOc1cc(S(=O)(=O)n2c(C)nc3ccccc32)ccc1F | -2% | -21% | ? | 68 | ? | -2%
OCc1ccccc1NC(=S)Nc1cccnc1 | -10% | ? | -1% | 7 | -12% | 7%
COc1ccc(C2Oc3cc(OC)cc(OC)c3CC2O)cc1 (stereo not drawn) | 11% | 19% | 16µM* | · | ? | ·
Cc1cc(=O)[nH]c(NN=Cc2c(Cl)cccc2Cl)n1 | · | · | -25% | -29 | 15% | ·
CCN(CC)C(=O)C1CCN(S(=O)(=O)c2ccc3c(c2)CCCN3C(C)=O)CC1 | · | · | ? | · | 23µM* | ·
Cc1cccc(OCC(=O)Nc2ccc3oc(=O)ccc3c2)c1 | -1% | -21% | ? | -19 | 11% | 1%
CCN1CCc2c(sc(NC(=O)c3ccc(S(=O)(=O)N4CCOCC4)cc3)c2C(N)=O)C1 | -1% | 5% | ? | ? | ? | -2%
CCCOc1ccc(F)cc1-c1cc(C(=O)Nc2ccc(C(C)C)cc2)[nH]n1 | · | · | 26µM* | 0 | ? | ·
Cc1c(C)c2cccnc2c2ncccc12 | · | · | 1.5µM* | -4 | 1.8µM* | ?
Cc1csc(=O)n1CC(=O)OCC(=O)Nc1ccc(C(N)=O)cc1 | · | · | 6.5µM* | 0 | -7% | 21%
